Source: PubChem BioAssay (NCI)
About 83,000 compounds went through this panel and 20% of them were active in at least one assay; those are over-represented in the sample as a whole.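 48-hour exposure, single concentration, 96-well plates; percent growth endpoint where 0 means no net growth. Active: below 10.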 Values without a mark were called inactive. Active and inactive are the calls of the source.

Tested on: KM12 colon
Assay: NCI-60 one-dose screen, 48 h (100 = growth as untreated, 0 = no growth, -100 = all killed)
Conditions: 10 µM unless noted
Procedure: Growth inhibition of the KM12 human tumor cell line is measured as a screen for anti-cancer activity. Cells are grown in 96 well plates and exposed to the test compound for 48 hours. Compounds are tested at a single concentration, which is 10^-5 M for most compounds. The reported endpoint is percent growth (GI% or GIPRCNT), where numbers from 0 - 100% represent growth inhibition, and numbers from -100% - 0 represent cell death. For example, a value of 40 represents 60% growth inhibition. A value of 0 means no net growth occurred over the course of the experiment. A value of -40 indicates 40% of cells at the beginning of the experiment died by the end of the experiment. A value of -100 means all cells are dead at the end of the experiment.
NCI-60 Human Tumor Cell Lines Screen was performed using the standard one-dose NCI protocol, which is described in more detail at https://dtp.cancer.gov/discovery_development/nci-60/default.htm.
Compounds with GIPRCNT values below 10 were considered active. Activity score was based on GIPRCNT using the following formula: […]
Score is 0 for GIPRCNT values of 100 or above, 50 for GIPRCNT values of 0, and 100 for GIPRCNT values of -100.

| Compound | growth |
| --- | --- |
| CCN(c1ccc(Cl)cc1)c1nc(-c2ccc([N+](=O)[O-])cc2)cs1 | 93.2% |
| O=C1c2cc(Cl)ccc2S(=O)(=O)c2c(NCCCNCCO)nc3ccccc3c21 | 20.1% |
| Cc1c(-c2nc3ccc(F)cc3c(=O)[nH]2)c2ccccc2n1C | 22% |
| CC(C)NC1CCC(Nc2ccnc3cc(Cl)ccc23)CC1 (stereo not given) | 110% |
| Cc1ccc(Sc2oc(-c3ccc(C)cc3)nc2[P+](c2ccccc2)(c2ccccc2)c2ccccc2)cc1 | -52.8% (active) |
| O=C1NC(=O)c2c1c1c3ccccc3ccc1c1[nH]c3ccc(Br)cc3c21 | 4.99% (active) |
| O=C(NNC(=O)c1ccc(-n2cc(-c3ccccc3)nn2)cc1)Nc1ccccc1 | 107% |
| Nc1c(C(=O)Nc2ccncc2)sc2nc3c(cc12)CCCCCC3 | 80.7% |
| CCOC(=O)c1ccc2[nH]c(O)c(C(=Nc3ccc(N(C)C(=O)CN4CCN(C)CC4)cc3)c3ccccc3)c2c1 | -33.4% (active) |
| CC(O)c1cnc(/C=C2\SC(=S)N(Cc3ccccc3)C2=O)s1 (stereo not given) | 30.3% |
| C=CCn1c(SCC(=O)Nc2ccc(C(=O)/C=C/c3cc4cc(OC)ccc4nc3Cl)cc2)nnc1-c1ccc(Br)cc1 | 84.7% |
| N#Cc1c(-c2cccs2)cc(-c2cccnc2)[nH]c1=O | 106% |
| COc1cc(C(=O)n2nc(N3CCN(C)CC3)c3cc(N)ccc32)cc(OC)c1OC | 57.9% |
| C=C1CC[C@@H]2[C@](C)(COC(C)=O)[C@H](OC(C)=O)CC[C@@]2(C)[C@@H]1CC(Sc1ccccc1)C1=CCOC1=O (stereo not given in full) | 18.6% |
| COc1cc(-c2nc3cc(Cl)c(Cl)cc3[nH]2)ccc1OCC(=O)N=Nc1c(O)[nH]c2ccc([N+](=O)[O-])cc12 | 103% |
| Cc1ccc(-c2nn(-c3ccccc3)cc2C=C2C(=O)ON=C2C(C)C)cc1 | 69.8% |
| COc1ccc2c(c1)[n+]([O-])c(C(=O)/C=C/C=C(\Cl)c1cc(OC)c(OC)c(OC)c1)c(C)[n+]2[O-] | 101% |
| C/C(Nc1ccc(Cl)c(Cl)c1)=C1\CCOC1=O | 96.2% |
| O=C(c1ccc(Cl)cc1)N1CCN(c2ccnc3cc(Cl)ccc23)CC1 | 94.9% |
| CCOC(=O)c1cnc2ccccc2c1Cl | 101% |

| Compound | growth |
| --- | --- |
| C=C1C(=O)O[C@H]2[C@H]1CC/C(COC(=O)NCc1cc[nH]c1)=C\CC[C@@]1(C)O[C@@H]21 | 78.2% |
| Cc1ccc(S(=O)(=O)N2CCCC2CO)cc1 (stereo not given) | 104% |
| Cn1cc(-c2csc(-c3ccc(Cl)cc3)n2)c2cccnc21 | -82.4% [100 µM] (active) |
| O=C(Cc1ccccc1)Nc1nc(O)c(/C=C2\C(=O)C=Cc3ccccc32)s1 | 106% |
| O=C(Nc1ccc(-c2nc(N3CCOCC3)c3cccn3n2)cc1)Nc1cccnc1 | 9.01% (active) |
| Cc1ccc(Sc2nnc(/N=C3\C(=O)Nc4ccccc43)s2)cc1 | 98.1% |
| O=C1Nc2ccccc2/C1=C\c1nc(-c2ccccc2)n2ccccc12 | 74.3% |
| N#CC1=C(c2ccc(Cl)cc2)Nc2c(c(-c3ccc(Cl)cc3)nn2-c2ccccc2)C12C(=O)Nc1ccc(Cl)cc12 (stereo not given) | 27.7% |
| COC(=O)CNC(=O)[C@H](Cc1ccccc1)NCc1ccncc1 | 103% |
| C=CC(=O)NCc1ccc(Nc2nccc(-c3ccc(N4CCCC4)c(C#N)c3)n2)cc1 | 35.2% |
| COc1ccc(-c2nn(-c3ccccc3)cc2/C=C2/SC(=S)N(C)C2=O)cc1 | 98.4% |
| OCc1cccc(-c2ccc3ncc(-c4nc(NC5CC5)ncc4F)n3c2)c1 | -18.8% (active) |
| CCN(CC)CCOc1ccc(C(=C(C)c2ccc(Cl)cc2)c2ccc(OCCN(CC)CC)cc2)cc1 | -79% (active) |
| Cc1ccc(-c2nc(N3CCNCC3)c3oc(-c4ccccc4)nc3n2)cc1 | -89.1% (active) |
| O=C(c1ccccc1)C1C(=O)N2C(=S)N(c3ccccc3)C(=O)C2C1c1ccc(Cl)cc1 (stereo not given) | 104% |
| COC(=O)c1cc(-c2ccccc2)[nH]c1N/N=C/c1c(Cl)cccc1Cl | 10.2% |
| C=C1C(=O)O[C@H]2[C@H]1CC/C(COC(=O)CCSCCC(=O)OC/C1=C/CC[C@@]3(C)O[C@H]3[C@H]3OC(=O)C(=C)[C@@H]3CC1)=C\CC[C@@]1(C)O[C@@H]21 | 34.3% |
| CCOP(=O)(OCC)c1nc(-c2ccccc2)oc1NCc1cccnc1 | 111% |
| C=C1C(=O)O[C@H]2[C@H]1CC/C(COC(=O)CSCCSCC(=O)OC/C1=C/CC[C@@]3(C)O[C@H]3[C@H]3OC(=O)C(=C)[C@@H]3CC1)=C\CC[C@@]1(C)O[C@@H]21 | 51.1% |
| COc1ccc2nc(NC(=O)CSc3nnc4n3S(=O)(=O)c3ccccc3N4C)sc2c1 | 111% |
